Test results taken from PubChem BioAssay (Tox21).
Records with an inconclusive call do not appear. Unmarked numbers belong to inactive results. Calls of active or inactive are those of the source. Calls come from the whole dose curve; as a rule, active = well fitted activation curve with a large enough effect in the repeat runs; inconclusive = weak or mixed curves; inactive = no such curve, though single readings can be large or run the other way.

test: qHTS assay to identify small molecule agonists of the estrogen related receptor signaling pathway with the pleiotropic PPARgamma coactivator (PGC) (AID 1224823); settings: ERR/PGC reporter cell line, luciferase agonist mode; series mostly up to 46.1 µM; activation: at the top concentration
Summary of the method: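 Compounds dissolved in DMSO are added by pin tool to PGC/ERR cells that have settled for 6 h, and incubation continues 18 h at 37 C. Reporter output is measured as One-Glo luminescence.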
% is set by controls: 0 for no effect and ±100 for the full control effect; potency is the fitted concentration of half-maximal effect.

Row | Compound | activation [%] | Potency
1 | O=C1C2C=CC=CC2=NC(=S)N1CCN1CCC(=C(c2ccc(F)cc2)c2ccc(F)cc2)CC1 (stereo unspecified) | -18.7 | 
2 | CCc1ccc2c(-c3cccc(Cl)c3)nc(=O)n(CC)c2n1 | 1.34 | 
3 | Cn1cc(C(F)(F)F)nc1-c1ccc(OCC(O)CNCCOc2ccc(O)c(C(N)=O)c2)cc1 (stereo unspecified) | -7.88 | 
4 | O=c1ccc2c(OCCCCc3ccccc3)c3ccoc3cc2o1 | 1.22 | 
5 | Fc1ccc2[nH]c(CN3CCN(c4ccccn4)CC3)cc2c1 | 7.81 | 
6 | O=C(Nc1ccncc1)c1cc([N+](=O)[O-])ccc1Cl | -3.35 | 
7 | CC[n+]1c(/C=C/C=C2/N(C)c3ccccc3C2(C)C)sc2ccccc21 | -25.8 | 
8 | C[C@@]1(C2CCCC2)Cc2cc(OCC(=O)O)c(Cl)c(Cl)c2C1=O | -12.9 | 
9 | CN1CCC2(CCN3CCc4c(oc5ccccc45)C3C2)N(C)C1=O (stereo unspecified) | -3.52 | 
10 | C[C@@H](CN1CCC(Cc2ccccc2)CC1)[C@@H](O)c1ccc(O)cc1 | -11.3 | 
11 | c1ccc(C(NCCNC(c2ccccc2)c2ccccc2)c2ccccc2)cc1 | -13 | 
12 | COc1cc2c(cc1O)CC[C@@H]1[C@@H]2CC[C@]2(C)[C@@H](O)CC[C@@H]12 | 12.9 | 
13 | O=C(O)c1ccccc1Nc1ccccc1 | -2.93 | 
14 | O=C(Nc1ccc2c(c1)CCN(Cc1ncn[nH]1)C2)c1ccccc1-c1ccc(C(F)(F)F)cc1 | -11.4 | 
15 | S=C(S)N1CCCC1 | -17.1 | 
16 | COc1cc2nc(N3CCCN(C)CC3)nc(NC3CCN(Cc4ccccc4)CC3)c2cc1OC | -28.9 | 
17 | OCc1ccc(-c2nn(Cc3ccccc3)c3ccccc23)o1 | 9.61 | 
18 | O=C(CCSCc1ccco1)NNC(=O)N1Cc2ccccc2Oc2ccc(Cl)cc21 | -12.7 | 

Row | Compound | activation [%] | Potency
19 | COC(=O)[C@H](NC(=O)c1cc(-c2ccccc2)nc2ccccc12)c1ccccc1 | -7.58 | 
20 | CC(C)(C)[C@]1(O)CCN2C[C@H]3c4ccccc4CCc4cccc(c43)[C@@H]2C1 |  | inactive
21 | O=C(CCc1ccncc1)NNC(=O)N1Cc2ccccc2Oc2ccc(Cl)cc21 | -8.44 | 
22 | COc1ccccc1N1CCN(CCN(C(=O)c2ccc(F)cc2)c2ccccn2)CC1 | -8.43 | 
23 | CC(C)(C)c1ccc(/C=C/C(=O)Nc2ccc3c(c2)OCCO3)cc1 | -7.86 | 
24 | CCN(CC)CCCCCCCCOC(=O)c1cc(OC)c(OC)c(OC)c1 | 4.83 | 
25 | CN1CCc2cccc3c2C1Cc1ccc(O)c(O)c1-3 (stereo unspecified) | -24.5 | 
26 | O=C1NC(c2cccc([N+](=O)[O-])c2)=CCN1c1ccccc1O | 2.65 | 
27 | COc1cccc(OC)c1OCCNCC1CSc2ccccc2O1 (stereo unspecified) | -4.76 | 
28 | N=C(N)c1ccc(OCCCCCOc2ccc(C(=N)N)cc2)cc1 (tested in a mixture with another compound) | -12 | 
29 | C[C@]12C=CC(=O)C=C1CC[C@@H]1C2=CC[C@]2(C)[C@@H](C(=O)CN3CCN(c4cc(N5CCCC5)nc(N5CCCC5)n4)CC3)CC[C@@H]12 | -9.72 | 
30 | COc1ccc(NC(=O)c2ccc(-c3ccc(-c4noc(C)n4)cc3C)cc2)cc1N1CCN(C)CC1 | 7.05 | 
31 | O=c1cc(N2CCOCC2)oc2c(-c3ccccc3)cccc12 | -14.4 | 
32 | COCCOc1cc2ncnc(Cl)c2cc1OCCOC | -12.2 | 
33 | COc1ccccc1N1CCN(CCN2C(=O)CC3(CCCC3)CC2=O)CC1 | -8.33 | 
34 | Nc1nc(Cl)nc2c1ncn2[C@@H]1O[C@H](COP(=O)(O)OP(=O)(O)OP(=O)(O)O)C(O)[C@H]1O (stereo partly specified) |  | 1330 nM (active)
35 | CCC1(O)CC2CN(CCc3c([nH]c4ccccc34)[C@@](C(=O)OC)(c3cc4c(cc3OC)N(C)C3[C@]45CCN4CC=C[C@@](CC)([C@@H](OC(C)=O)[C@]3(O)C(=O)OC)[C@H]45)C2)C1 (stereo partly specified) | -13.3 | 
36 | Nc1nc2ccc(Cl)cc2c2nc(-c3ccco3)nn12 | -6.61 | 
